Experimental data from PubChem BioAssay AID1159580 (chemical genetic matrix, 2015).
“And” between values parts separate entries of the source, which are not always exact repeats. Equal values may be shown once. Out of some 5,500 compounds screened, about 2,000 (36%) were called active. Roughly 18% stayed inconclusive and do not appear here. Cut-off read from the data, not from the text of the source: active = normalized growth mostly below about 0.91 (no sharp cut-off); inconclusive = no clear call, values can overlap the other calls; inactive = mostly above about 0.92. This is one part of the list.

Assay: chemical genetic growth profiling, strain panel (AID 1159580);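 note: tested at 20 µM; growth read once vehicle control cultures reached saturation at 30 °C; 1 = growth at the plate median or of vehicle wells; lower values mean less growth of the strain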
Conditions: growth OD

Measured: normalized growth

Clc1ccc(C(c2ccccc2Cl)C(Cl)Cl)cc1 (stereo not given)
inactive: S. cerevisiae deletion strains, locus YJR066W, strain TOR1, hits give low values 0.894 | S. cerevisiae deletion strains, locus YJR075W, strain HOC1, hits give low values 1 | S. cerevisiae deletion strains, locus YKL009W, strain mrt4, hits give low values 0.98 | S. cerevisiae deletion strains, locus YKL068W, hits give low values 0.995 | S. cerevisiae deletion strains, locus YKL085W, strain MDH1 (second series), hits give low values 0.989 | S. cerevisiae deletion strains, locus YKL085W, strain MDH1, hits give low values 0.989 | S. cerevisiae deletion strains, locus YKL160W, strain elf1, hits give low values 0.923 | S. cerevisiae deletion strains, locus YKL190W, strain CNB1, hits give low values 1.03 | S. cerevisiae deletion strains, locus YKR001C, strain vps1, hits give low values 0.968 | S. cerevisiae deletion strains, locus YKR026C, strain gcn3, hits give low values 0.979 | S. cerevisiae deletion strains, locus YKR091W, strain srl3, hits give low values 0.976 | S. cerevisiae deletion strains, locus YLL001W, strain dnm1, hits give low values 0.91 | S. cerevisiae deletion strains, locus YLL026W, hits give low values 0.962 | S. cerevisiae deletion strains, locus YLL041C, strain sdh2, hits give low values 0.972 | S. cerevisiae deletion strains, locus YLR039C, strain RIC1, hits give low values 0.978 | S. cerevisiae deletion strains, locus YLR058C, strain SHM2, hits give low values 0.994 | S. cerevisiae deletion strains, locus YLR102C, strain apc9, hits give low values 0.993 | S. cerevisiae deletion strains, locus YLR113W, strain HOG1, hits give low values 0.93 | S. cerevisiae deletion strains, locus YLR221C, strain rsa3, hits give low values 0.927 | S. cerevisiae deletion strains, locus YLR258W, strain gsy2, hits give low values 0.984 | S. cerevisiae deletion strains, locus YLR262C, strain YPT6 (second series), hits give low values 0.881 | S. cerevisiae deletion strains, locus YLR262C, strain YPT6, hits give low values 0.955 | S. cerevisiae deletion strains, locus YLR268W, strain sec22, hits give low values 0.988 | S. cerevisiae deletion strains, locus YLR320W, strain mms22, hits give low values 0.929 | S. cerevisiae deletion strains, locus YLR330W, strain CHS5, hits give low values 1 | S. cerevisiae deletion strains, locus YLR342W, strain FKS1 (second series), hits give low values 1 | S. cerevisiae deletion strains, locus YLR342W, strain FKS1, hits give low values 0.999 | S. cerevisiae deletion strains, locus YLR357W, strain rsc2, hits give low values 1.04 | S. cerevisiae deletion strains, locus YLR370C, strain arc18, hits give low values 0.968 | S. cerevisiae deletion strains, locus YLR371W, strain rom2, hits give low values 0.985 | S. cerevisiae deletion strains, locus YLR384C, strain iki3, hits give low values 0.97 | S. cerevisiae deletion strains, locus YLR418C, strain cdc73, hits give low values 0.91 | S. cerevisiae deletion strains, locus YML016C, strain PPZ1, hits give low values 0.992 | S. cerevisiae deletion strains, locus YML032C, strain rad52, hits give low values 0.979 | S. cerevisiae deletion strains, locus YML120C, strain ndi1, hits give low values 0.932 | S. cerevisiae deletion strains, locus YML124C, strain tub3, hits give low values 0.988 | S. cerevisiae deletion strains, locus YMR058W, strain fet3, hits give low values 0.952 | S. cerevisiae deletion strains, locus YMR078C, strain ctf18, hits give low values 0.984 | S. cerevisiae deletion strains, locus YMR125W, strain sto1, hits give low values 0.991 | S. cerevisiae deletion strains, locus YMR129W, hits give low values 0.972 | S. cerevisiae deletion strains, locus YMR205C, strain PFK2, hits give low values 0.918 | S. cerevisiae deletion strains, locus YMR223W, strain ubp8, hits give low values 0.978 | S. cerevisiae deletion strains, locus YMR231W, strain pep5, hits give low values 0.97 | S. cerevisiae deletion strains, locus YMR263W, strain SAP30, hits give low values 0.975 | S. cerevisiae deletion strains, locus YMR307W, strain GAS1, hits give low values 0.986 | S. cerevisiae deletion strains, locus YNL067W, strain RPL9B, hits give low values 0.993 | S. cerevisiae deletion strains, locus YNL128W, strain TEP1, hits give low values 1.01 and 1.02 | S. cerevisiae deletion strains, locus YNL153C, strain GIM3, hits give low values 1.01 | S. cerevisiae deletion strains, locus YNL183C, strain NPR1, hits give low values 0.914 | S. cerevisiae deletion strains, locus YNL197C, strain WHI3, hits give low values 1.1 | S. cerevisiae deletion strains, locus YNL209W, strain ssb2, hits give low values 0.983 | S. cerevisiae deletion strains, locus YNL224C, strain SQS1, hits give low values 1 | S. cerevisiae deletion strains, locus YNL233W, strain BNI4, hits give low values 1.01 | S. cerevisiae deletion strains, locus YNL248C, strain rpa49, hits give low values 0.99 | S. cerevisiae deletion strains, locus YNL250W, strain rad50, hits give low values 0.987 | S. cerevisiae deletion strains, locus YNL271C, strain bni1, hits give low values 0.987 | S. cerevisiae deletion strains, locus YNL298W, strain CLA4, hits give low values 0.978 | S. cerevisiae deletion strains, locus YNL307C, strain MCK1, hits give low values 0.912 | S. cerevisiae deletion strains, locus YNL322C, strain KRE1 (second series), hits give low values 0.976 | S. cerevisiae deletion strains, locus YNL322C, strain KRE1, hits give low values 1 | S. cerevisiae deletion strains, locus YNR049C, strain mso1, hits give low values 0.978 | S. cerevisiae deletion strains, locus YNR052C, strain pop2, hits give low values 0.985 | S. cerevisiae deletion strains, locus YOL006C, strain TOP1, hits give low values 0.918 | S. cerevisiae deletion strains, locus YOL012C, strain htz1 0.884 | S. cerevisiae deletion strains, locus YOL147C, strain pex11, hits give low values 0.991 | S. cerevisiae deletion strains, locus YOR001W, strain rrp6, hits give low values 0.931 | S. cerevisiae deletion strains, locus YOR061W, strain CKA2, hits give low values 1 | S. cerevisiae deletion strains, locus YOR069W, strain VPS5, hits give low values 1.01 | S. cerevisiae deletion strains, locus YOR070C, strain gyp1, hits give low values 0.996 | S. cerevisiae deletion strains, locus YOR080W, strain dia2, hits give low values 0.969 | S. cerevisiae deletion strains, locus YOR083W, strain WHI5, hits give low values 0.921 | S. cerevisiae deletion strains, locus YOR106W, strain vam3, hits give low values 0.888 | S. cerevisiae deletion strains, locus YOR136W, strain idh2, hits give low values 0.976 | S. cerevisiae deletion strains, locus YOR144C, strain elg1, hits give low values 0.991 | S. cerevisiae deletion strains, locus YOR184W, strain ser1, hits give low values 0.963 | S. cerevisiae deletion strains, locus YOR231W, strain MKK1, hits give low values 0.948 | S. cerevisiae deletion strains, locus YOR265W, strain rbl2, hits give low values 0.97 | S. cerevisiae deletion strains, locus YOR270C, strain vph1, hits give low values 0.789 | S. cerevisiae deletion strains, locus YOR290C, strain snf2, hits give low values 0.983 | S. cerevisiae deletion strains, locus YOR316C, strain cot1, hits give low values 0.984 | S. cerevisiae deletion strains, locus YPL051W, strain arl3, hits give low values 0.956 | S. cerevisiae deletion strains, locus YPL055C, strain LGE1, hits give low values 1.03 | S. cerevisiae deletion strains, locus YPL106C, strain sse1, hits give low values 1 | S. cerevisiae deletion strains, locus YPL240C, strain hsp82, hits give low values 0.983 | S. cerevisiae deletion strains, locus YPL241C, strain CIN2, hits give low values 1.01 | S. cerevisiae deletion strains, locus YPL256C, strain CLN2, hits give low values 0.908 | S. cerevisiae deletion strains, locus YPR119W, strain clb2, hits give low values 0.991 | S. cerevisiae deletion strains, locus YPR141C, strain kar3, hits give low values 0.995 | S. cerevisiae deletion strains, locus YPR163C, strain tif3, hits give low values 0.992 | S. cerevisiae deletion strains, locus YPR167C, strain met16, hits give low values 0.989 | S. cerevisiae deletion strains, strain wtn01, hits give low values 0.977 | S. cerevisiae strains, strain wild type, hits give low values 1.01
active: S. cerevisiae deletion strains, locus YLR027C, strain aat2, hits give low values 0.889 | S. cerevisiae deletion strains, locus YNL071W, strain lat1, hits give low values 0.907 | S. cerevisiae deletion strains, locus YPL078C, strain atp4, hits give low values 0.889
